The source of these data is PubChem BioAssay AID449762 (Southern Research Specialized Biocontainment Screening …, 2010).

Structures are written as SMILES. About 1,900 (0.58%) of roughly 330,000 compounds were called active. Inconclusive results (about 4%) are left out. A selection follows. Measured potencies and affinities stand elsewhere. A number with no mark means an inactive call. No stated cut-off is given here; in the data, inconclusive means inhibition above about 70% without an active follow-up result; inactive means below that.

This assay in a line: M. tuberculosis growth inhibition, HTS (AID 449762).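 Further: bacterial growth assessed after seven days of incubation.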 The note with it: M. tuberculosis H37Rv growth inhibition, 7H9 media; at 25 µM; stronger effect = higher value.
By inhibition is commonly meant the drop in the measured response relative to a control, in per cent. `COc1ccc2oc(C(=O)OCC(=O)Nc3cc(S(=O)(=O)N4CCOCC4)ccc3OC)c(C)c2c1`: the inhibition was 0.56%.

In the case of `COc1ccccc1C(=O)NNC(=O)C(=O)NC(C)C`, the inhibition is 61.6%.

As to `Cc1ccc2nc(SCc3nc4c(cnn4-c4ccccc4)c(=O)[nH]3)[nH]c2c1`, the inhibition was 0.73%.

Consider `Cc1ccc(-c2nc3ccccc3s2)cc1NC(=S)NC(=O)/C=C/c1ccco1`, for which the inhibition is -2.81%.

For the molecule `Cc1ccc(-c2nc3ccccc3o2)cc1NC(=S)NC(=O)/C=C/c1ccco1`, the inhibition was -10.3%.

Regarding `CCOC(=O)[C@H]1[C@H]2COc3ccccc3[C@@H]2N2C(=O)c3cc(F)c(F)cc3NC(=O)[C@@]12C`, the inhibition was -2.93%.

As for `CC(C)NS(=O)(=O)c1ccc(OCC(=O)NCC2CCCO2)c(Cl)c1` (centres undefined), the inhibition is -3.59%.

As for `CC(C)(C)c1ccc(C(=O)OCCNC(=O)c2c(Cl)nc3ccccn23)cc1`, the inhibition is -5.57%.

On to `COc1ccc(NC(=O)c2c(Cl)nc3ccccn23)cc1`, for which the inhibition was 9.69%.

With `CSc1ccccc1C(=O)N1CCN(c2cccc(Cl)c2)CC1`, the inhibition was -1.96%.

`O=S1(=O)CCC(n2ncc3c2/C(=C/c2ccccc2)CC3)C1` (centres undefined): the inhibition was 4.34%.

As for `Cn1c(CNC(=O)c2ccco2)nnc1SCC(=O)c1ccc(F)cc1`, the inhibition is -2.19%.

`O=C(Nc1ccccc1)C1=C[C@H](C2CCCCC2)C[C@H](OCc2ccc(CO)cc2)O1`: the inhibition is 8.7%.

Turning to `O=C(Nc1ccccc1)C1=C[C@@H](C2CC2)C[C@@H](OCc2ccc(CO)cc2)O1`, the inhibition is 5.14%.

Regarding `O=C(c1cc(-c2ccncc2)nc2ccccc12)N1CCN(Cc2ccccc2)CC1`, the inhibition is -9.48%.

Consider `Cc1ccccc1CN1CCN(C(=O)c2cc(-c3ccncc3)nc3ccccc23)CC1`, for which the inhibition was 12.1%.

Consider `C[C@H]1CC[C@]2(O[C@H](CCO)C[C@H](O)[C@H]2O)O1`, for which the inhibition was 3.36%.

In the case of `O=C(Nc1cc(F)ccc1F)C1CCCO1` (centres undefined), the inhibition was -6.27%.

Consider `Cc1ccc(C(=O)Nc2ccc([N+](=O)[O-])cn2)o1`, for which the inhibition is -6.44%.

`C=CCc1c(C)nc(SC)nc1Nc1ccc(C)cc1`: the inhibition is 56%.

Take `C=CCc1c(C)nc(SC)nc1Nc1ccc(C(=O)O)cc1`: the inhibition was -7.64%.

Take `Cc1cccc(C(=O)NCc2nnc(SCC(=O)N3CCN(c4ccccc4)CC3)n2C)c1`: the inhibition was 0.25%.

As for `CSc1ncc(C(=O)Nc2ccccc2C)c(C)n1`, the inhibition is 58.1%.

Turning to `CSc1ncc(C(=O)Nc2ccccc2Cl)c(C)n1`, the inhibition was 6.57%.

`Cc1ccc(NC(=O)COC(=O)CCn2c(C)csc2=O)cc1S(=O)(=O)N1CCOCC1`: the inhibition was -2.47%.

Turning to `O=C(O)c1ccc(Nc2ncc([N+](=O)[O-])cc2[N+](=O)[O-])cc1`, the inhibition was 3.64%.

For the molecule `O=[N+]([O-])c1ccc(Nc2ccc(Cl)cc2)nc1`, the inhibition is 25.4%.

Take `O=C(COC(=O)c1ccccc1Br)Nc1ccc2[nH]c(=O)[nH]c2c1`: the inhibition is -0.67%.

Regarding `CS(=O)(=O)c1ccccc1-c1nnc(NC(=O)C2=COCCO2)o1`, the inhibition was 0.09%.

For `Cc1ccc(C)c(-c2csc(NC(=O)C3=COCCO3)n2)c1`, the inhibition is 65%.

For `Cc1c(NS(=O)(=O)c2cccc(C(=O)OCC(=O)N(C)C3CCCCC3)c2)c(=O)n(-c2ccccc2)n1C`, the inhibition is -13.2%.

As for `S=C(NCc1cccnc1)NCc1cccnc1`, the inhibition is -1.16%.

Consider `CCCOc1ccc(C(=O)NCc2cccnc2)cc1`, for which the inhibition was 1.16%.

As for `NC(=S)NCc1cccnc1`, the inhibition was -5.18%.

`CCOc1ccc(C(=O)NC(=S)NCc2cccnc2)cc1`: the inhibition was -0.27%.

With `C[C@H](CO)N1C[C@H](C)[C@@H](CN(C)S(=O)(=O)c2cn(C)cn2)Oc2ccc(NC(=O)Nc3ccc4c(c3)OCO4)cc2C1=O`, the inhibition is 3.14%.

`COc1cccc(C2=NN(C(=O)c3ccc(C)o3)C(O)(C(F)(F)F)C2)c1` (centres undefined): the inhibition was 3.82%.

For `Cc1coc2cc3oc(=O)c(CCC(=O)NCCCN4CCCC4=O)c(C)c3cc12`, the inhibition was -8.05%.

Regarding `CN(C(=S)Nc1ccc(F)cc1)C1(c2ccccc2Cl)CCCCC1=O` (centres undefined), the inhibition is -2.19%.

In the case of `O=C(O)COc1ccccc1/C=N/NC(=O)C(O)c1ccccc1` (centres undefined), the inhibition was -3.84%.

For `c1ccc2c(-c3csc(-c4ccncc4)n3)c[nH]c2c1`, the inhibition was 2.11%.

For `Brc1ccc(-c2csc(-c3c[nH]c4ccccc34)n2)cc1`, the inhibition is 20.1%.

As to `CCCC(C)NC(=O)COC(=O)c1ccc(Cl)c(S(N)(=O)=O)c1` (centres undefined), the inhibition was -0.98%.

Take `N#CCOC(=O)c1c2c(nc3ccccc13)CCC2`: the inhibition was 1.84%.

Turning to `C=CCN(CC=C)C(=S)NC(=O)/C=C/c1ccccc1`, the inhibition is -2.7%.

Regarding `CN(Cc1ccccc1)C(=S)NC(=O)c1ccc(-c2ccccc2)cc1`, the inhibition was 26.7%.

Turning to `O=C(/C=C/c1ccc(OC2CSC2)cc1)c1ccc(Cl)cc1`, the inhibition was 11.9%.

Turning to `COCCNC(=O)c1cc2c(-c3ccccc3F)nn(C)c2s1`, the inhibition is 12.7%.

With `COc1cccc(-c2nn(C)c3sc(C(=O)Nc4ccc5c(c4)OCCO5)cc23)c1`, the inhibition was 3.01%.

`COc1ccc(C2/C(=C(/O)c3ccc(F)cc3)C(=O)C(=O)N2CCCN2CCOCC2)cc1OC` (centres undefined): the inhibition was -2.8%.

Take `Cn1c(C(F)(F)F)nc2c(=O)oc3ccccc3c21`: the inhibition is 66.9%.

With `Cc1nc2c(=O)oc3ccccc3c2n1-c1ccccc1`, the inhibition is -4.41%.

For the molecule `COc1cc(Cl)ccc1NC(=S)N(CCCN1CCOCC1)Cc1cn(C)c2ccccc12`, the inhibition was -4.57%.

For `O=C(Nc1ccc(Oc2ccc3c(c2)C(=O)N(c2ccc(O)cc2)C3=O)cc1)c1cccs1`, the inhibition is 2.92%.

As for `CCCNc1nc(C)cc(-c2cc(C(=O)Nc3ccccc3)on2)n1`, the inhibition is 28.1%.

For the molecule `COCCNc1nc(-c2cc(C(=O)Nc3ccccc3)on2)cc(C(C)C)n1`, the inhibition is 14.4%.

Regarding `COC(=O)C1CCCCN1C(=O)CCc1nnc(CCc2c[nH]c3ccccc23)o1` (centres undefined), the inhibition is 0.08%.

In the case of `COCCNC(=O)c1ccc(N2CCC3(CC2)OCCO3)c([N+](=O)[O-])c1`, the inhibition was -3.57%.

Regarding `CCCCNC(=O)c1ccc(N2CCC3(CC2)OCCO3)c([N+](=O)[O-])c1`, the inhibition was -3.04%.
